Structures are written as SMILES. Unmarked numbers belong to inactive results. Records with an inconclusive call do not appear. The source made the active and inactive calls. Unless noted, the call rests on the fitted dose curve; in most records, active means well fitted curve in the direction sought with a large enough effect in the repeat runs; inconclusive means weak or mixed curves; inactive means no such curve, though single readings can be large; an effect the other way counts as inactive or inconclusive.

The nature of assay [1]: qHTS assay to identify small molecule agonists of the sonic hedgehog signaling (Shh) pathway (AID 1259368; calls by dose curve;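 further: NIH/3T3-derived 3T3Gli1-Luc cells carrying a stable Gli1-driven firefly luciferase reporter; series mostly up to about 92 µM; nearly all actives have a fitted effect of over 15% in size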). In outline: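 NIH/3T3-derived 3T3Gli1-Luc cells with stably integrated Gli1-driven firefly luciferase, 2,000 cells/well, compounds added after 4 hr. Incubated 24 hr at 37C, 5% CO2; luminescence read after 30 min with luciferase reagent at room temperature.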
The target of assay [2] is Estrogen receptor beta (Homo sapiens) (UniProt Q92731). Nature of the assay: qHTS assay to identify small molecule antagonists of the estrogen receptor beta (ER-beta) signaling pathway (AID 1259378; active means well fitted inhibition curve with a large enough effect in the signal ratio in the repeat runs, not every such curve was filed as active; the % refers to the signal ratio). An outline of the steps:
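Antagonist mode: compounds added to beta-lactamase reporter HEK293T ER-beta-UAS cells stimulated with E2 (1nM final), 16 hr at 37C. LiveBLAzer B/G FRET substrate, 2 hours room temperature, fluorescence read-out.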

Assay [3] is described as follows: qHTS assay to identify small molecule agonists of the androgen receptor (AR) signaling pathway in the presence of an antagonist - cell viability counter screen (AID 1259379).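 Further: MDA-kb2 human breast cancer cells carrying an MMTV luciferase reporter; series mostly up to about 92 µM; nearly all actives have a fitted effect of over 25% in size.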 An outline of the steps: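 MDA-kb2 cells (MMTV-luciferase, AR/GR), 3,000/well, 5 h attachment, then 3.0 µM nilutamide (final) and compounds at 15 concentrations. Viability by CellTiter-Fluor fluorescence after 16 h at 37 °C, 0% CO2, in the reporter wells.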

A short description of assay [4]: qHTS assay to identify small molecule agonists of the estrogen receptor beta (ER-beta) signaling pathway - cell viability counter screen (AID 1259380). Further: nearly all actives have a fitted effect of over 30% in size. An outline of the steps: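 ER-beta-UAS-bla HEK293T cells in medium with 2% charcoal-stripped FBS, pre-incubated 6 hr, then treated 16 hr at 37C. Cytotoxicity read in the same wells by CellTiter-Glo luminescence after 30 min at room temperature.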

Assay [5] addresses Androgen receptor (Homo sapiens) (UniProt P10275). Nature of the assay: qHTS assay to identify small molecule agonists of the androgen receptor (AR) signaling pathway in the presence of an antagonist (AID 1259381; calls by dose curve; further: nearly all actives have a fitted effect of over 15% in size). An outline of the steps:
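MDA-kb2 cells carrying MMTV-luciferase (AR/GR responsive), 3,000 cells/well, co-treated with 3.0 uM nilutamide final. Compounds at 15 concentrations, 16 hr at 37C without CO2. Luciferase luminescence read after 30 min with ONE-Glo.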

Assay [6] is described as follows: qHTS assay to identify small molecule antagonists of the estrogen receptor beta (ER-beta) signaling pathway - cell viability counter screen (AID 1259382). Further: series mostly up to about 92 µM; nearly all actives have a fitted effect of over 55% in size. An outline of the steps:
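ER-beta-UAS-bla HEK293T cells in 2% charcoal-stripped FBS medium, treated with compound plus 1 nM 17-beta-estradiol for 16 h at 37C. Viability read by CellTiter-Glo luminescence after 30 min at room temperature in the same wells.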

Assay [7] in a line: qHTS assay to identify small molecule agonists or antagonists of the thyroid stimulating hormone receptor (TSHR) signaling pathway - wild type cell line counter screen (AID 1259384; calls by dose curve). An outline of the steps:
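Counter screen in untransfected Hek293: compounds (15-point titration, triplicate) plus phosphodiesterase inhibitor Ro20-1724 added after 18 h plating; 30 min RT. Intracellular cAMP via competitive d2/cryptate immunoassay, 1 h incubation.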

Assay [8] concerns the target Thyrotropin receptor (Homo sapiens) (UniProt P16473). Nature of the assay: qHTS assay to identify small molecule antagonists of the thyroid stimulating hormone receptor (TSHR) signaling pathway (AID 1259385; calls by dose curve; further: nearly all actives have a fitted effect of over 20% in size). An outline of the steps:
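Antagonist mode: compound-treated TSHR-expressing HEK293 cells were stimulated with 1.5 ng/mL TSH (final) in presence of Ro20-1724 for 30 min at RT. HTRF cAMP detection after 1 h; each compound tested at 15 concentrations, triplicate.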

A short description of assay [9]: qHTS assay to identify small molecule agonists of the estrogen receptor alpha (ER-alpha) signaling pathway in the presence of an antagonist - cell viability counter screen (AID 1259386).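 Further: series mostly up to about 92 µM; cells exposed to compounds for 22 h at 37 °C before the viability read; nearly all actives have a fitted effect of over 30% in size.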 An outline of the steps: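 Cell viability in VM7Luc4E2 cells (endogenous full-length ER-alpha) measured by CellTiter-Fluor fluorescence in the same wells as the luciferase screen. Cells pre-cultured 5 days in charcoal-stripped serum, then treated 22 h with compounds at 15 concentrations plus 10.0nM ICI-182,780.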

Assay [10] deals with Progesterone receptor (Homo sapiens) (UniProt P06401). Nature of the assay: qHTS assay to identify small molecule agonists of the progesterone receptor (PR) signaling pathway (AID 1346784; calls by dose curve; further: nearly all actives have a fitted effect of over 30% in size). In outline: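 PR-UAS-bla HEK 293T cells carrying a UAS-driven beta-lactamase reporter were seeded in medium with 2% charcoal-stripped FBS, preincubated 6 hr at 37C, then exposed to compounds in DMSO for 16 hr; agonism was read by LiveBLAzer B/G FRET fluorescence.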
Sequence of Progesterone receptor (Homo sapiens) (P06401 whole entry, looked up): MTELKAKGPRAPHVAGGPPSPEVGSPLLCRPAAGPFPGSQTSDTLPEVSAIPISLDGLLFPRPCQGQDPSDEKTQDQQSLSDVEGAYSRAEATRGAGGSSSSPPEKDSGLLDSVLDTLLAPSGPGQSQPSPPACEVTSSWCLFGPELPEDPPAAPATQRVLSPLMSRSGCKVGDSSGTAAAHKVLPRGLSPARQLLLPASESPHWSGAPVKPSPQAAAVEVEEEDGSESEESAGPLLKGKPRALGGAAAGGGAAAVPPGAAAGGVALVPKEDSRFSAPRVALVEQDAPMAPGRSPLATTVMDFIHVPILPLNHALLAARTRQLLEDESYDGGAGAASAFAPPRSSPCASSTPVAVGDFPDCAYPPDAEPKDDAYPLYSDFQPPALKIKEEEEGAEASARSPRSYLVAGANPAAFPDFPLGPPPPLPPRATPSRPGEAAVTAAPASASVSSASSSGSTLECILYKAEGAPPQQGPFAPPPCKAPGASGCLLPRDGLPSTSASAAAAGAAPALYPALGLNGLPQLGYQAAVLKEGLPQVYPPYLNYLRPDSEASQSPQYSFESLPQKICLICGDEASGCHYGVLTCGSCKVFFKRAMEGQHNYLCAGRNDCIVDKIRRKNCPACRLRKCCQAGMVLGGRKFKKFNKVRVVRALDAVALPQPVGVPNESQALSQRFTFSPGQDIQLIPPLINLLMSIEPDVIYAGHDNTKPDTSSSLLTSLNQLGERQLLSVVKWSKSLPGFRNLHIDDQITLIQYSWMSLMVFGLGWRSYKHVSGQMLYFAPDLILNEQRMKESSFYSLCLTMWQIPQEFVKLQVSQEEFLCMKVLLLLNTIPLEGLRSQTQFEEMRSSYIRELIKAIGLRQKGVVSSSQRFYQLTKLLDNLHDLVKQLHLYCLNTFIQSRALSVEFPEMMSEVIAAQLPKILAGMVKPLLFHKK

Assay [11] shares this target. Nature of the assay: qHTS assay to identify small molecule antagonists of the progesterone receptor (PR) signaling pathway (AID 1346795; active means well fitted inhibition curve with a large enough effect in the signal ratio in the repeat runs, not every such curve was filed as active; the % refers to the signal ratio; further: potency means the concentration at half of the fitted maximal effect). In outline: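 PR-UAS-bla HEK293T cells carrying a UAS-driven beta-lactamase reporter were plated in medium with 2% charcoal-stripped FBS and rested 6 hr at 37C. Compounds were added with 1 nM R5020 (final) for 16 hr, then FRET substrate loaded 2 hr at room temperature.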

A short description of assay [12]: qHTS assay to identify small molecule antagonists of the progesterone receptor (PR) signaling pathway - cell viability counter screen (AID 1346798). Further: series mostly up to about 92 µM; nearly all actives have a fitted effect of over 50% in size. An outline of the steps: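 PR-UAS-bla HEK293T cells in medium with 2% charcoal-stripped FBS were treated with compounds plus R5020 for 16 hr at 37C. Cell viability was then read by CellTiter-Glo luminescence after 30 min at room temperature in the same wells.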

Assay [13] is described as follows: qHTS assay to identify small molecule agonists of the progesterone receptor (PR) signaling pathway - cell viability counter screen (AID 1346799; calls by dose curve; further: nearly all actives have a fitted effect of over 45% in size). An outline of the steps:
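PR-UAS-bla HEK293T cells, 3,000 per well in medium with 2% charcoal-stripped FBS, were preincubated 6 hr at 37C, then exposed to compounds for 16 hr; viability was read as CellTiter-Glo luminescence after 30 min at room temperature.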

Assay [14] can be described thus: qHTS assay to identify small molecule antagonists of the TGF-beta/Smad signaling pathway - cell viability counter screen (AID 1346824). Further: nearly all actives have a fitted effect of over 50% in size. In outline: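 Cytotoxicity counter-screen run in the same wells as the beta-lactamase Smad reporter read: CellTiter-Glo luminescence after 30 min at room temperature. HEK 293T SBE-bla cells had 5 hr compound exposure at 37 C with TGF-beta1 (0.25 ng/mL stock).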

The nature of assay [15]: qHTS assay to identify small molecule agonists of the TGF-beta/Smad signaling pathway - cell viability counter screen (AID 1346829). Further: top concentration of the series differs between compounds; nearly all actives have a fitted effect of over 45% in size. In outline:
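CellTiter-Glo luminescence readout; SBE-bla HEK 293T cells, overnight plating, compound 5 hr at 37 C/5% CO2, then bla substrate 2 hr RT, then CellTiter-Glo 30 min RT.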

Assay [16] is described as follows: qHTS assay to identify small molecule agonists of the TGF-beta/Smad signaling pathway (AID 1346859; active means well fitted activation curve with a large enough effect in the signal ratio in the repeat runs, not every such curve was filed as active; the % refers to the signal ratio; further: series mostly up to about 77 µM). In outline: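 HEK 293T cells stably carrying a beta-lactamase reporter driven by the Smad binding element were seeded overnight, exposed to DMSO-dissolved compounds for 5 hr at 37 C, 5% CO2, then loaded with FRET substrate for 2 hr at room temperature.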
In assay [17] the target is Thyrotropin-releasing hormone receptor (Homo sapiens) (UniProt P34981). Nature of the assay: qHTS assay to identify small molecule antagonists of the thyrotropin-releasing hormone receptor (TRHR) signaling pathway (AID 1346877; active means well fitted inhibition curve with a large enough effect in the repeat runs, not every such curve was filed as active; further: series mostly up to about 51 µM). An outline of the steps:
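TRHR-expressing HEK293 cells loaded with calcium dye for 2 h at 37 C; compounds pre-incubated 5 min at room temperature before TRH challenge at 1 nM final. Intracellular calcium fluorescence read kinetically for 3 min; 15 concentrations in triplicate.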

The target in assay [18] is Estrogen receptor beta (Homo sapiens) (UniProt Q92731). Nature of the assay: qHTS assay to identify small molecule agonists of the estrogen receptor beta (ER-beta) signaling pathway (AID 1259377; active means well fitted activation curve with a large enough effect in the signal ratio in the repeat runs, not every such curve was filed as active; the % refers to the signal ratio; further: potency means the concentration at half of the fitted maximal effect). An outline of the steps: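 ER-beta-UAS-bla HEK293T (GripTite) cells carrying a UAS-driven beta-lactamase reporter, in medium with 2% charcoal-stripped FBS, were exposed to compounds for 16 hr at 37C; LiveBLAzer B/G FRET substrate was then added and fluorescence read after 2 hours at room temperature.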
Sequence of Estrogen receptor beta (Homo sapiens) (Q92731 whole entry, looked up): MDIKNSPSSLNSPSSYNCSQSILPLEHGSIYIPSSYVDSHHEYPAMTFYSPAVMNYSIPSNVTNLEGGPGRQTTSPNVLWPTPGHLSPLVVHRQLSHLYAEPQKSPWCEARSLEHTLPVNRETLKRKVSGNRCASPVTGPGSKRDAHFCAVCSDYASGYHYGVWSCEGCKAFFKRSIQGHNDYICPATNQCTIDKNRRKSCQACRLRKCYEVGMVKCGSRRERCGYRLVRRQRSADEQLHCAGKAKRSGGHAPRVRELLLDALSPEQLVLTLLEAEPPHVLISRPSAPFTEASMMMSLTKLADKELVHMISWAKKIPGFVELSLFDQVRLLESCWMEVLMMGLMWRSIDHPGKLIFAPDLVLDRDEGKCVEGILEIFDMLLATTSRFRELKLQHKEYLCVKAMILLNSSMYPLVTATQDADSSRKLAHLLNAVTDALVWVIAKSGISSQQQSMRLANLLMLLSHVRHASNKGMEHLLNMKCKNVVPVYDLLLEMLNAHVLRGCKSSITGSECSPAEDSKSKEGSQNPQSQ

Assay [19] addresses Estrogen receptor (Homo sapiens) (UniProt P03372). Nature of the assay: qHTS assay to identify small molecule agonists of the estrogen receptor alpha (ER-alpha) signaling pathway in the presence of an antagonist (AID 1259383; calls by dose curve; further: nearly all actives have a fitted effect of over 15% in size; further: potency means the concentration at half of the fitted maximal effect; on activation: top concentration of the series differs between compounds). An outline of the steps:
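VM7Luc4E2 cells express endogenous full-length ER-alpha with an ERE-luciferase reporter and were hormone-deprived for 5 days. Compounds at 15 concentrations were added with 10.0nM ICI-182,780 for 22hr at 37C. Luminescence was read with ONE-Glo.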

Sequence of Androgen receptor (Homo sapiens) (P10275 whole entry, looked up): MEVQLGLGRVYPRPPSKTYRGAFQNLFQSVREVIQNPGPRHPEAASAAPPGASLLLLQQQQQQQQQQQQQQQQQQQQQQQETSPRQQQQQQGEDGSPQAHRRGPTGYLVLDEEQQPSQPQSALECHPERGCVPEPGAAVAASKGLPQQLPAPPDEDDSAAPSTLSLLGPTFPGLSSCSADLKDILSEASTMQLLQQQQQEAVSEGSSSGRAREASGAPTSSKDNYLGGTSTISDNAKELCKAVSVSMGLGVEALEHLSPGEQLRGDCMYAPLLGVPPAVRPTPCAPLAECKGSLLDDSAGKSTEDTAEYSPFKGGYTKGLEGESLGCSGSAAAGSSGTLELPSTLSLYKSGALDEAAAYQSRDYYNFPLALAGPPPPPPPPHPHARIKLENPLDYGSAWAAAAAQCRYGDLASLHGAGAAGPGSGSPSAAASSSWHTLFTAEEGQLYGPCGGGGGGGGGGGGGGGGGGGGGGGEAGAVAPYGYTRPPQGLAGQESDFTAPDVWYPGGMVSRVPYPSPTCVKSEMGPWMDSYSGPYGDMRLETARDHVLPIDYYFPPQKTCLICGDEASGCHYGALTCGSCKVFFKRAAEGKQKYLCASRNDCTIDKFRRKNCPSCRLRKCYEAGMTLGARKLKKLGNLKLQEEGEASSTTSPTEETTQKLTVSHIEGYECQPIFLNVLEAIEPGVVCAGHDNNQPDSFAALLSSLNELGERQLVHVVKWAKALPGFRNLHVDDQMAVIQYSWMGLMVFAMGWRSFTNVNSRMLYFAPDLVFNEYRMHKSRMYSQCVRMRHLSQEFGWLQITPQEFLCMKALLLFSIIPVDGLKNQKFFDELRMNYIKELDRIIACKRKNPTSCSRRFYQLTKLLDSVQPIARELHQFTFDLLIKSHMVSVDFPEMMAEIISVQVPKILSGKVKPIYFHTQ
Sequence of Thyrotropin-releasing hormone receptor (Homo sapiens) (P34981 whole entry, looked up): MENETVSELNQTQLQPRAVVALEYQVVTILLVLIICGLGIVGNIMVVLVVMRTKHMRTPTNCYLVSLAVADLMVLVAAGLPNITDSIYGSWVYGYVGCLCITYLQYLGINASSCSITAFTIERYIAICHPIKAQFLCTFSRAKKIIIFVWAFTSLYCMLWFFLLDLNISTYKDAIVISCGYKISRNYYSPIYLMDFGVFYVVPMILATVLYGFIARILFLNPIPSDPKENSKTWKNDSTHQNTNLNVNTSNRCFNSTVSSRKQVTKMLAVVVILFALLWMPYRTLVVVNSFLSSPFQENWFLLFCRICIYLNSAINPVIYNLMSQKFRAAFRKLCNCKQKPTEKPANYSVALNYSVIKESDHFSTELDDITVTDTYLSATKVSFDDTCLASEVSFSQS
Sequence of Thyrotropin receptor (Homo sapiens) (P16473 whole entry, looked up): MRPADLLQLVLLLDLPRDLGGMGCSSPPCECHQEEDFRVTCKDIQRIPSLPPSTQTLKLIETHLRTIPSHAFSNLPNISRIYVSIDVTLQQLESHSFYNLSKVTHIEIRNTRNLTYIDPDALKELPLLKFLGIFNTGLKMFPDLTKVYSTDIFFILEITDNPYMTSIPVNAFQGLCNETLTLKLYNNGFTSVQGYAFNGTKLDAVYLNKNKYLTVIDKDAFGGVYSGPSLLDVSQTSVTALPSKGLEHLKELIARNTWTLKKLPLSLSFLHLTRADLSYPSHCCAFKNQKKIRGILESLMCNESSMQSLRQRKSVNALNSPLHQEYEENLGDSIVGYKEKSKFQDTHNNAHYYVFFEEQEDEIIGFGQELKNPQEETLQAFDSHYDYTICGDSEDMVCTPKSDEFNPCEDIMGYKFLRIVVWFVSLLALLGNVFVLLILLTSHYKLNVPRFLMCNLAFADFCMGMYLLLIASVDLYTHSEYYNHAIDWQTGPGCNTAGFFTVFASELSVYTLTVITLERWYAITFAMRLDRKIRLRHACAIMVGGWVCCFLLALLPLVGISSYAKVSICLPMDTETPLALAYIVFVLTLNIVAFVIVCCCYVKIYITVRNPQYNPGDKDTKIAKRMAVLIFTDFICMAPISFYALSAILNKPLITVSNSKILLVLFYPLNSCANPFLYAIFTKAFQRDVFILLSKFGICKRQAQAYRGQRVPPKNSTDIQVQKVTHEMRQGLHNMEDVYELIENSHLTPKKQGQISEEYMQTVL
Sequence of Estrogen receptor (Homo sapiens) (P03372 whole entry, looked up): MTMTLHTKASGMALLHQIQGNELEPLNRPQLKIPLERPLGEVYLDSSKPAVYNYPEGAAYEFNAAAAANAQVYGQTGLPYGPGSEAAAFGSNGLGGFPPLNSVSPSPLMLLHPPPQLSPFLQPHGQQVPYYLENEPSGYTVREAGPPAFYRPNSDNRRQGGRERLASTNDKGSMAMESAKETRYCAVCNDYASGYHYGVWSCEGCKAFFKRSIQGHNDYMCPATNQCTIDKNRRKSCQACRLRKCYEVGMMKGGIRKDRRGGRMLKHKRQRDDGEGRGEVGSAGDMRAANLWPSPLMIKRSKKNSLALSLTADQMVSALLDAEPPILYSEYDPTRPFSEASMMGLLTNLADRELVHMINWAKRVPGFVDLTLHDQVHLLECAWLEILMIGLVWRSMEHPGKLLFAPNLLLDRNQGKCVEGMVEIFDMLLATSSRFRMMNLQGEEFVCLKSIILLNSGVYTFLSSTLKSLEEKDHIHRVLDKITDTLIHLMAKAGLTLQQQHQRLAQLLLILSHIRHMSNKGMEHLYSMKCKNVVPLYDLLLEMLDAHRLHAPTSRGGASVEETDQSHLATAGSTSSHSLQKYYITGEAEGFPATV

In the case of `c1cnc2c(n1)CCCC2`, the Potency result in assay [1], in assay [2], in [3], in assay [4], in assay [5] and in assay [6] was “inactive” in each case. In addition, the Potency entry in assay [8], in assay [9], in assay [10], in [11], in [12] and in [13] was “inactive” throughout. In addition, the call in [7], in [14], in assay [15], in [16] and in [17] was inactive.

Take `NC(=O)N(O)[C@@H]1C=C[C@H](Oc2cccc(Oc3ccc(F)cc3)c2)C1`: the Potency result in assay [1], in [18], in [4], in assay [6], in assay [8] and in assay [10] was “inactive” each time. Moreover, the outcome in assay [7], in assay [15] and in [16] was inactive.

For the compound `CCC(=O)Oc1ccc(/C(CC)=C(\CC)c2ccc(OC(=O)CC)cc2)cc1`, the Potency result in assay [1], in assay [3], in [6], in assay [8] and in [9] was “inactive” in each case. The Potency in [18] was 1.7 nM (active); in assay [19], 5.4 nM (active); in assay [11], 12200 nM (active). Also, the call in assay [7], in assay [14], in assay [15], in [16] and in assay [17] was inactive.

`Cc1c(C(=O)NN2CCCCC2)nn(-c2ccc(Cl)cc2Cl)c1-c1ccc(Cl)cc1`: the Potency result in assay [1], in assay [18], in assay [3], in assay [5], in assay [6] and in assay [19] was “inactive” in each case. Also, the Potency entry in assay [8], in [9] and in assay [10] was “inactive” each time. Moreover, the outcome in assay [7], in [14], in assay [15] and in [16] was inactive. Moreover, in assay [11], the Potency is 11900 nM (active).

For the compound `Cc1nc2ccccn2c(=O)c1CCN1CCC(C(=O)c2ccc(F)cc2)CC1`, the Potency entry in assay [1], in assay [18], in assay [2], in assay [3], in assay [6] and in [19] was “inactive” throughout. The Potency result in [10], in assay [11], in assay [12] and in [13] was “inactive” each time. Also, the compound was called inactive in assay [14], in assay [15], in assay [16] and in [17].

Regarding `CCCCC/C(=C\c1ccccc1)CO`, the Potency result in assay [1], in [18], in assay [2], in [3], in assay [6] and in assay [8] was “inactive” in each case. Further, the Potency result in [9], in [10], in assay [12] and in [13] was “inactive” throughout. The call in [7], in assay [14], in assay [15], in [16] and in assay [17] was inactive.

As for `C=CC(C)=CCC=C(C)C`, the Potency entry in assay [1], in assay [18], in [3], in assay [4], in [6] and in assay [9] was “inactive” each time. For the same compound, the Potency result in assay [10], in assay [11], in [12] and in [13] was “inactive” throughout. In addition, the call in [14], in assay [15] and in assay [16] was inactive.

As for `CC(=O)Oc1ccc2c(c1)CC[C@@H]1[C@@H]2CC[C@]2(C)[C@@H](O)CC[C@@H]12`, the Potency result in [1], in assay [3], in assay [4], in [6], in assay [8] and in assay [9] was “inactive” each time. Moreover, in assay [13], the Potency result was “inactive”. Besides, the Potency in assay [18] is 0.8 nM (active). For the same compound, the outcome in [7], in assay [14], in [15], in [16] and in assay [17] was inactive.

`CCCCCCCCSCCO`: the Potency entry in assay [1], in assay [3], in assay [4], in [5], in assay [6] and in assay [8] was “inactive” throughout. Further, the Potency result in assay [9], in assay [12] and in assay [13] was “inactive” each time. Moreover, the call in [7], in [14], in assay [15], in assay [16] and in assay [17] was inactive.

The values are drawn from PubChem BioAssay (Tox21).
